Where “and” joins values, the source holds several entries; their conditions need not be identical. Identical values can stand only once. Hit rate of the full screen: of about 5,500 compounds, about 2,000 (36%) were called active. About 18% were inconclusive and are not listed. Rule as the data show it: active = normalized growth mostly below about 0.91 (no sharp cut-off); inconclusive = no clear call, values can overlap the other calls; inactive = mostly above about 0.92. The list shows a part of the results.
Test: chemical genetic growth profiling, strain panel (AID 1159580);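 also: tested at 20 µM; growth read once vehicle control cultures reached saturation at 30 °C; 1 = growth at the plate median or of vehicle wells; lower values mean less growth of the strain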
Details: S. cerevisiae deletion strains, growth OD

Measured: normalized growth

Cc1cc(=O)oc2cc(O)c(O)cc12
inactive: locus YAL021C, strain ccr4, stronger effect = lower value 1.01 | locus YAL026C, strain drs2, stronger effect = lower value 0.996 | locus YAL030W, strain snc1, stronger effect = lower value 1 | locus YBL061C, strain skt5, stronger effect = lower value 0.999 | locus YBR009C, strain hhf1, stronger effect = lower value 0.963 | locus YBR021W, strain FUR4, stronger effect = lower value 1.02 | locus YBR023C, strain chs3, stronger effect = lower value 0.998 | locus YBR171W, strain sec66, stronger effect = lower value 0.987 | locus YBR229C, strain ROT2, stronger effect = lower value 1 | locus YBR231C, strain swc5, stronger effect = lower value 0.995 | locus YBR279W, strain paf1, stronger effect = lower value 0.987 | locus YCL011C, strain gbp2, stronger effect = lower value 0.994 | locus YCL016C, strain dcc1, stronger effect = lower value 1 | locus YCL029C, strain bik1, stronger effect = lower value 0.974 | locus YCL061C, strain MRC1, stronger effect = lower value 0.989 | locus YCL069W, strain vba3, stronger effect = lower value 0.99 | locus YCR088W, strain abp1, stronger effect = lower value 1 | locus YDL005C, strain med2, stronger effect = lower value 0.98 | locus YDL035C, strain GPR1, stronger effect = lower value 0.973 | locus YDL040C, strain nat1, stronger effect = lower value 0.983 | locus YDL074C, strain BRE1, stronger effect = lower value 0.976 | locus YDL101C, strain DUN1, stronger effect = lower value 0.958 | locus YDL134C, strain PPH21, stronger effect = lower value 0.955 | locus YDL185W, strain tfp1, stronger effect = lower value 0.979 | locus YDL192W, strain arf1, stronger effect = lower value 0.961 | locus YDR001C, strain nth1, stronger effect = lower value 0.998 | locus YDR069C, strain doa4, stronger effect = lower value 0.994 | locus YDR101C, strain arx1, stronger effect = lower value 0.973 | locus YDR137W, strain rgp1, stronger effect = lower value 0.964 | locus YDR159W, strain sac3, stronger effect = lower value 0.997 | locus YDR162C, strain NBP2, stronger effect = lower value 0.985 | locus YDR195W, strain ref2 1.05 | locus YDR297W, strain sur2, stronger effect = lower value 0.995 | locus YDR318W, strain mcm21, stronger effect = lower value 0.966 | locus YDR334W, strain swr1, stronger effect = lower value 0.99 | locus YDR335W, strain msn5, stronger effect = lower value 0.994 | locus YDR388W, stronger effect = lower value 0.99 | locus YDR392W, strain spt3, stronger effect = lower value 0.91 | locus YDR502C, strain sam2, stronger effect = lower value 0.974 | locus YEL003W, strain gim4, stronger effect = lower value 0.981 | locus YEL037C, strain rad23, stronger effect = lower value 0.991 | locus YEL061C, strain CIN8 (second series), stronger effect = lower value 0.988 | locus YEL061C, strain CIN8, stronger effect = lower value 0.999 | locus YER015W, strain faa2, stronger effect = lower value 0.998 | locus YER016W, strain bim1, stronger effect = lower value 0.995 | locus YER110C, stronger effect = lower value 0.973 | locus YER111C, strain swi4, stronger effect = lower value 1.01 | locus YER155C, strain BEM2, stronger effect = lower value 1.01 | locus YER167W, strain BCK2, stronger effect = lower value 1.02 | locus YFR010W, strain ubp6, stronger effect = lower value 0.997 | locus YGL078C, strain dbp3, stronger effect = lower value 0.959 | locus YGL086W, strain mad1, stronger effect = lower value 0.993 | locus YGL167C, strain pmr1, stronger effect = lower value 0.99 | locus YGL173C, strain kem1, stronger effect = lower value 0.978 | locus YGL227W, strain vid30, stronger effect = lower value 1 | locus YGL240W, strain doc1, stronger effect = lower value 0.952 | locus YGL248W, strain PDE1, stronger effect = lower value 0.98 | locus YGL253W, strain hxk2, stronger effect = lower value 1 | locus YGR078C, strain PAC10, stronger effect = lower value 0.983 | locus YGR135W, strain pre9, stronger effect = lower value 0.957 | locus YGR229C, strain SMI1, stronger effect = lower value 0.974 | locus YGR252W, strain gcn5, stronger effect = lower value 0.79 | locus YHR013C, strain ard1, stronger effect = lower value 0.985 | locus YHR027C, strain rpn1, stronger effect = lower value 1 | locus YHR030C, strain SLT2, stronger effect = lower value 1.01 and 0.905 | locus YHR079C, strain IRE1 (second series), stronger effect = lower value 1.01 | locus YHR079C, strain IRE1, stronger effect = lower value 0.901 | locus YHR094C, strain hxt1, stronger effect = lower value 1.02 | locus YHR129C, strain ARP1, stronger effect = lower value 0.999 | locus YHR142W, strain chs7, stronger effect = lower value 0.958 | locus YHR200W, strain rpn10, stronger effect = lower value 0.972 | locus YIL066C, strain RNR3, stronger effect = lower value 1 | locus YIL073C, strain SPO22, stronger effect = lower value 1 | locus YIL125W, strain kgd1, stronger effect = lower value 1.01 | locus YIR030C, strain dcg1, stronger effect = lower value 0.99 | locus YJL092W, strain hpr5, stronger effect = lower value 0.993 | locus YJL095W, strain BCK1 (second series), stronger effect = lower value 0.998 | locus YJL095W, strain BCK1, stronger effect = lower value 0.932 and 0.924 | locus YJL115W, strain asf1, stronger effect = lower value 0.994 | locus YJL129C, strain trk1, stronger effect = lower value 1.05 | locus YJL134W, strain LCB3, stronger effect = lower value 1.01 | locus YJL154C, strain vps35, stronger effect = lower value 1.01 | locus YJL164C, strain tpk1, stronger effect = lower value 0.973 | locus YJL166W, strain qcr8, stronger effect = lower value 0.995 | locus YJL168C, strain set2, stronger effect = lower value 1 | locus YJL187C, strain SWE1 (second series), stronger effect = lower value 0.991 | locus YJL187C, strain SWE1, stronger effect = lower value 0.999
active: locus YER155C, strain BEM2 (second series), stronger effect = lower value 0.787

Reference: PubChem BioAssay AID1159580 (chemical genetic matrix, 2015)
